# ERb SRC1 inh: ER-beta (human) coactivator binding inhibition. AID 633. Q92731. 86,000 tested, 1.3% active. TR-FRET ER-beta LBD / SRC1-Cy5 peptide binding; receptor agonist-loaded with 1 µM estradiol. inhibition, % at 25.6 µM;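 active means compounds whose percent inhibition of the receptor-coactivator binding signal exceeds about 50% in the single-dose screen, limit read from the data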;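 further: 0% = receptor plus peptide wells without compound and 100% = peptide-only wells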
# ERa SRC1 pot: ER-alpha (human) coactivator binding potentiation | 86,000 tested, 1.3% active | TR-FRET ERalpha-LBD/SRC-Cy5 coactivator binding, 2 h; 100 = basal binding, no effect | AID 639 | coactivator binding (% of control), % at 25.6 µM | P03372; in the data active means activity above about 200%;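 further: binding measured in presence of low estradiol as agonist stimulus; 0% = peptide alone without receptor and 100% = receptor with peptide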
# Smad3 inh: inhibitors of human Smad3 transcription factor binding | TR-FRET Smad3/Dy647-FoxH1 peptide binding, europium anti-His | P84022 | inhibition, % at 25 µM | 88,000 tested, 0.29% active;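 active means compounds that reduce the energy-transfer binding signal between the protein and its labelled peptide by more than half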;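 further: 0% = Smad3 plus labelled peptide maximal FRET and 100% = peptide-only background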
# FAK inh: FAK (human) kinase inhibition | Q05397 | biochemical FAK kinase activity assay | inhibition, %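 (tested at 7 µM)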 | 97,000 tested, 0.84% active | AID 727; in the data active means inhibition above about 19%;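 further: 0% = DMSO and 100% = reference compound high control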
# ERa SRC1 inh: ER-alpha (human) coactivator binding inhibition | P03372 | TR-FRET ER-alpha LBD / SRC-1 peptide, estradiol-bound | 86,000 tested, 1.7% active | inhibition, % at 25.6 µM | AID 629; in the data active means inhibition above about 50%;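 further: 0% = receptor plus peptide control and 100% = peptide only without receptor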
# Numbers without * were called inactive; x = no result given; [ ] = dose if it differs, or a comment. In the library only some 3.3% were active in any assay of this set; here they are far more common.
SMILES,ERb SRC1 inh,ERa SRC1 pot,Smad3 inh,FAK inh,ERa SRC1 inh
CCC(=C(c1ccc(OC)cc1)c1ccc(OC)cc1)c1cn(CC(O)CN2CCN(C)CC2)c2ccccc12 (stereo not given),36,26,0,13,70*[fluorescence artefact?]
Nc1ccc(N=Nc2c(S(=O)(=O)O)cc3ccccc3c2S(=O)(=O)O)cc1,x,x,9,x,x
C=CCn1c(COc2ccc(F)cc2)nnc1SCC(=O)NC(=O)NCc1ccco1,46,70,1,x,71*[fluorescence artefact?]
O=C(O)/C=C/C=C/c1ccc2c(c1)OCO2,x,x,-8,x,x
CC[C@H]1CC[C@H]2[C@H]3CC=C4C[C@H](OC(C)=O)[C@@H](N)C[C@@]4(C)[C@@H]3CC[C@]12C,x,x,-4,x,x
CCOc1cc(N2CCOCC2)c(OCC)cc1NC(=O)c1cc(-c2ccco2)nc2ccccc12,39,120,13,x,75*
CCOC(=O)c1cnc2cc(-c3ccc(C)cc3)nn2c1-c1ccccc1,46,247*[fluorescence artefact?],-3,1,13
Cc1ccn2cc(CNC(=O)c3ccc(Br)o3)nc2c1,-4,91,0,-4,4
C=C1CCO[C@@]2([C@H](O)[C@@](C)(O)CO)NC(=O)[C@]1(O)NC2=O,x,x,10,x,x
COC(=O)c1c(NC(=O)c2nc3ccccc3s2)sc2c1CCN(C(C)=O)C2,5,129,5,6,-1
CCn1c(Cc2ccc(OC)cc2)nnc1SCC(=O)N1CCN(c2ccccc2)CC1,-14,591*[fluorescence artefact?],3,0,-8
O=C(Cn1ncn2c(cc3ccccc32)c1=O)NCCC1=CCCCC1,-1,120,10,2,5
COc1ccc(NC(=O)Nc2ccc(N(C)C)cc2)cc1,52*[fluorescence artefact?],75,6,3,28
O=C(Nc1cccc(F)c1)c1ccc2c(c1)OCO2,6,109,8,-2,1
CC(=O)N(C(C)=O)c1ccc2nc(C)[nH]c(=O)c2c1,-1,577*[fluorescence artefact?],-2,0,6
CC[C@H]1CN(C)[C@@H]2Cc3c([nH]c4ccccc34)C(=O)C[C@H]1[C@H]2C(=O)OC,x,x,1,x,x
COc1c(F)c(F)c(C(=O)Nc2ccc(N3CCN(C(C)=O)CC3)c(Cl)c2)c(F)c1F,-5,102,19,2,-16
CCc1ccccc1NC(=O)c1cnc2scc(C)n2c1=O,11,216*[fluorescence artefact?],10,2,10
Cc1ccc(-c2nnn(CC(=O)Nc3ccc4nn(-c5ccccc5)nc4c3)n2)o1,39,155,5,1,58*
CCOc1cc(-n2cnnn2)c(OCC)cc1NC(=O)c1cc2ccc(N(CC)CC)cc2oc1=O,53*[fluorescence artefact?],191,5,-5,84*[fluorescence artefact?]
COc1cc2ccc([C@H](C)NCC#N)cc2cc1OC,x,x,6,x,x
CC1=C(OC(=O)c2ccccc2)C(C)(C)C(c2ccc(Br)cc2)OC1=O (stereo not given),10,96,8,2,9
CSc1ccc(C2C(C#N)=C(N)Oc3c2ccc(=O)c2c(C)oc(C)c32)cc1 (stereo not given),58*,64,8,-2,78*
CCC(=O)Oc1ccc(C(CC)C(CC)c2ccc(OC(=O)CC)cc2)cc1 (stereo not given),-2,577*,8,x,-2
COc1ccc(-c2nn(-c3ccccc3)cc2C#N)cc1,11,130,4,-1,9
SMILES,ERb SRC1 inh,ERa SRC1 pot,Smad3 inh,FAK inh,ERa SRC1 inh
CCOC(=O)c1[nH]c(C)c(C(=O)c2ccc(C)cc2)c1C,0,115,-1,2,57*[fluorescence artefact?]
O=C(c1cc(-c2ccco2)on1)N1CCCc2ccccc21,52*,95,10,9,66*
CC(=O)Nc1ccc(Oc2ccc3nc(C)[nH]c3c2)cc1,15,101,7,0,2
[N-]=[N+]=CC(=O)COC(=O)c1ccccc1,x,x,-4,x,x
COc1ccc(N2CCN(Cc3cc(=O)oc4cc(-c5ccccc5)c(O)cc34)CC2)cc1,43,70,3,0,64*[fluorescence artefact?]
O=C(O)c1ccc(SSc2ccc(C(=O)O)cn2)nc1,x,x,1,x,x
CNc1ccc(Br)cc(C(=O)/C=C/c2cccc(OC)c2)c1=O,-4,66,2,6,66*[fluorescence artefact?]
Cc1cc(=O)[nH]c(/N=C(\N)Nc2ccc(Cl)cc2)n1,x,x,-15,x,x
Cn1c(SCC(=O)Nc2cccc(Br)c2)nnc1-c1cc2ccccc2o1,15,631*[fluorescence artefact?],-409,-56,5
CSCCOC(=O)c1[nH]c2c(c1C)C(=O)CC(c1ccco1)C2 (stereo not given),50*,121,11,x,56*
NC(=O)c1oc2ccccc2c1NC(=O)c1nc2ccccc2s1,26,493*,6,-4,22
COC(=O)c1ccccc1NC(=O)CSc1nc(NC(=O)c2ccccc2)c2c(C)c(C)oc2n1,0,185,-5,-6,-1
Cc1nc2ccc3nc(NC(=O)C4COc5ccccc5O4)sc3c2s1 (stereo not given),15,279*,-8,x,5
O=C(Cn1nnc(-c2ccccc2NC(=O)c2cccs2)n1)Nc1ccccc1,57*[fluorescence artefact?],200*[fluorescence artefact?],-5,1,65*[fluorescence artefact?]
Cc1cccc(NC(=O)c2sc3nc(-c4ccc(F)cc4)cn3c2C)n1,-15,839*[fluorescence artefact?],-340,-76,-10
O=C(O)c1ccc(/C=N/N=C2c3ccccc3-c3ccccc32)cc1,x,x,11,x,x
N#Cc1c(NC(=O)C(F)(F)F)sc2c3c(=O)c4ccccc4c(=O)c=3oc3ccccc3c12,x,x,3,x,x
CC(=O)Nc1ccc(S(=O)(=O)NC(C(=O)O)C(C)C)cc1 (stereo not given),66*[fluorescence artefact?],105,0,1,-12
CC(C)Oc1nc(-c2ccccc2O)nc2ccccc12,9,222*[fluorescence artefact?],-11,7,9
C#CCOC(=O)[C@H](N)CC(N)=O,x,x,-3,x,x
CCSc1nnc(NC(=O)COc2ccccc2)s1,-4,107,-8,-3,-1
Cc1cccc(-n2nnnc2SCC(=O)c2cc(C)n(Cc3ccco3)c2C)c1,47,49,-8,9,89*[fluorescence artefact?]
Cc1ccc2nc(-c3cccc(-c4nc5ccc(C)cc5o4)n3)oc2c1,12,248*[fluorescence artefact?],-8,x,7
CC(C)NC(=O)c1ccc2c(=O)n(Cc3ccco3)c(=S)[nH]c2c1,-2,115,-7,-6,0
Fc1ccc(CSc2nnc(Cc3sc(-c4ccccc4)nc3-c3ccccc3)o2)cc1,-9,274*[fluorescence artefact?],-5,-1,-20
CCOc1cc2[nH]c(=S)n(CCc3ccc(OC)c(OC)c3)c(=O)c2cc1OCC,31,62,-8,2,57*[fluorescence artefact?]
COc1ccccc1CNC(=O)c1ccccc1OC,-2,94,3,3,-7
